Experimental data reported in the supplement of paper PMC3724861.
Shown is part of a subset that was picked to be rich in hits. How many sequences the whole screen found active is unknown. A number with no mark means an inactive call.

Test system: T1, Caupolican (Caup) homeodomain DNA-binding domain
T1 sequence: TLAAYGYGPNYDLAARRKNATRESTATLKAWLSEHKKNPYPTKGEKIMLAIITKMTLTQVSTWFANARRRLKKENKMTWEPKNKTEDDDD
Assay: PBM E-score (8-mer, recovered from the published 9-mer minima) (E-score (dimensionless, -0.5 to 0.5)); Drosophila protein; higher = stronger relative binding preference, active = 0.31 or more
Experimental: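 Protein binding microarray (PBM): in vitro transcribed/translated Caupolican (Caup) homeodomain DNA-binding domain (residues 214-303) applied at 100 nM to a universal 8-mer PBM array (Agilent AMADID 015681). The 8-mer enrichment score (E-score, range -0.5 to 0.5) was computed, and each 9-mer score is the minimum E-score of its two constituent 8-mers. The E-score is the same for a 9-mer and its reverse complement; 0.31 is the stated binding threshold.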

Row | Sequence | PBM E-score
1 | TCTGTCAA | 0.157
2 | ACATGCGC | 0.288
3 | CAACAAAG | 0.159
4 | ATGTACCC | 0.263
5 | AGACGTGG | -0.0599
6 | AAGTTATA | 0.163
7 | TATGTAAA | 0.327 (active)
8 | ACGTGGCG | -0.111
9 | CGGAGTAG | -0.0319
10 | GGGATATA | -0.0036
11 | ACAACAGC | 0.214
12 | GCATTAGC | -0.144
13 | CTTGGTAA | 0.0467
14 | TACATGAA | 0.383 (active)
15 | GCCACCAA | -0.183
16 | GCATACAA | 0.247
17 | ATACAACG | 0.283
18 | CCTGGCTA | -0.0965
19 | ATGTGTTC | 0.266
20 | ATCCCATC | -0.00982
21 | CCGATGCG | -0.173
22 | CATGTGTC | 0.245

Row | Sequence | PBM E-score
23 | TGGGGGAA | -0.237
24 | TCTCGAGA | 0.0237
25 | CCATGTAA | 0.404 (active)
26 | GTCGTACA | 0.352 (active)
27 | ACTAGAAG | 0.00911
28 | ACTATGTC | 0.302
29 | CAAATAGG | -0.00893
30 | AGAGCCTA | -0.0924
31 | AATGTTTA | 0.213
32 | AATGTAAC | 0.295
33 | GAAGATGC | -0.152
34 | CCGTGTCA | 0.278
35 | ACTCTCGC | -0.115
36 | AGACATCG | 0.0873
37 | GTAGCAAC | 0.128
38 | ACAACATA | 0.411 (active)
39 | CAACAATG | 0.323 (active)
40 | ATATACAC | 0.348 (active)
41 | AAATGGTA | 0.174
42 | CACTGATG | 0.107
43 | AAAGCTCG | -0.0924
44 | AATGTACT | 0.269

Row | Sequence | PBM E-score
45 | GCCATGTA | 0.346 (active)
46 | TAACACAA | 0.319 (active)
47 | ACTACAAT | 0.19
48 | AGCACATG | 0.164
49 | CATGAAGG | 0.0126
50 | CTACATCA | 0.253
51 | GTTGTCTA | 0.321 (active)
52 | AACAACCT | 0.243
53 | ACTGCGAA | -0.0547
54 | ATATGACC | 0.021
55 | CGTTTTAC | 0.0444
56 | AAGACTAT | 0.0648
57 | AGTCCGGG | -0.154
58 | TAGGTTAA | 0.0795
59 | AAACGTTG | -0.0301
60 | CATGTTGG | 0.285
61 | GACACGAC | 0.347 (active)
62 | ACCAACCC | -0.0241
63 | GCTCCAGC | -0.186
64 | TTGTACAA | ≥ 0.44 (active)
